Test results reported in PubChem BioAssay AID588489 (Sanford-Burnham Center for Chemical Genomics, 2011).
Screen size: about 360,000 compounds; about 1,300 (0.36%) were called active. This is one part of a sample in which actives are shown more often than they occur. Values without a mark were called inactive. Cut-off read from the data, not from the text of the source: active = inhibition above about 35% (passing the limit was not always enough); inactive = the rest.

Target: Polyadenylate-binding protein 1 (Homo sapiens) (UniProt P11940)
Sequence (P11940 whole entry, looked up): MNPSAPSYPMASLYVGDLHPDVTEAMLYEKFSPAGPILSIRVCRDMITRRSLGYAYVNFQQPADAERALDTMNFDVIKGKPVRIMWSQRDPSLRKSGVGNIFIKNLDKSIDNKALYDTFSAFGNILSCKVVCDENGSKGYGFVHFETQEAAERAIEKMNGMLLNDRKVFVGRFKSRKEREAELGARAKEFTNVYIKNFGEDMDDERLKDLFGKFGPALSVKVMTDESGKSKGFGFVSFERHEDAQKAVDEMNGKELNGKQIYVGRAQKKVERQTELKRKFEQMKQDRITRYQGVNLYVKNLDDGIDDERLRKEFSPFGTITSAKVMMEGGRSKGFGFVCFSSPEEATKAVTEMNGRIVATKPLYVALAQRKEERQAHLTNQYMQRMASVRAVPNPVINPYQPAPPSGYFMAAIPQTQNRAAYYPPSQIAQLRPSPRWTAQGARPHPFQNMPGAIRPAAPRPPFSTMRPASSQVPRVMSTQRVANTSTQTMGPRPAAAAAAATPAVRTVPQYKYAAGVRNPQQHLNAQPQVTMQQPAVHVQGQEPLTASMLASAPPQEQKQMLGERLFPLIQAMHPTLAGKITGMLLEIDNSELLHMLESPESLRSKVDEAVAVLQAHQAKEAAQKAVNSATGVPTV
Test: PAM2 peptide displacement from PABP1 MLLE – biochemical, fluorescence polarization, FITC-PAM2, GST-MLLE, primary screen (AID 588489);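 note: plate controls were DMSO wells with GST-MLLE for no effect and wells lacking GST-MLLE protein for full effect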
Conditions: at 20 µM, hits give high values

Compared with `O=C1NCCn2nc3ccccc3c21`, `O=C(c1ccc(F)cc1)N1CCC(n2nnc3ccccc32)CC1` is lower in inhibition: 0.33% for the first, -6.3% for the second.

First: Nc1ccc2nc3c(=O)[nH]c(=S)[nH]c3nc2c1
Second: CCOC(=O)CNc1nc(Cl)nc(Nc2ccc(OC)cc2OC)n1
The inhibition of the first is higher: 177% for the first, 1.38% for the second.

First: COC(=O)c1ccc(CNC(=O)c2ccc(S(=O)(=O)N3CCCCCC3)cc2)cc1
Second: COc1ccc(NS(=O)(=O)c2ccc(C)c(C(=O)NNC(=O)c3csc(N4CCOCC4)n3)c2)cc1
The inhibition of the first is higher: -6.55% for the first, -13.1% for the second.

First: Cc1cc2cc(CNC(=O)c3cccs3)ccc2[nH]1
Second: Cc1ccc(S(=O)(=O)NNC(=O)Nc2cccc3ccccc23)cc1
The inhibition of the first is higher: 38% for the first, 3.51% for the second.

First: COCCN(C(=O)c1ccccc1F)c1c(N)n(Cc2ccccc2)c(=O)[nH]c1=O
Second: COCCn1c(N)c(N(Cc2ccccc2)C(=O)C2CCCCC2)c(=O)[nH]c1=O
The inhibition of the first is lower: -9.82% for the first, -2.43% for the second.

Going from `C=CCc1cccc2cc(C(=O)NC3CCCC3)c(=O)oc12` to `O=C(c1ccc(Cn2cc([N+](=O)[O-])cn2)o1)N1CCCC1`, the inhibition falls from 6.38% to -7%.

First: CC1CN(C(=O)c2ccc3c(c2)OCO3)OC(c2ccccc2)O1 (stereo not drawn)
Second: CC1COc2ccccc2N1C(=O)c1ccc(F)cc1 (stereo not drawn)
The inhibition of the first is higher: 0.75% for the first, -13.6% for the second.

Compared with `CSCCC(NC(=O)C1CCC(C)CC1)C(=O)NCc1ccco1` (stereo not drawn), `O=C(NCCC(=O)N1O[C@@H]2C=C[C@H]1C2)OCC1c2ccccc2-c2ccccc21` is higher in inhibition: -8.36% for the first, -4.15% for the second.

Compared with `CC(=O)Nc1ccc(NC(=O)C(NS(=O)(=O)c2ccc3c(c2)OCCO3)C(C)C)cc1` (stereo not drawn), `COc1cc(NC(=O)Nc2ccc(C)cc2)cc([N+](=O)[O-])c1` is lower in inhibition: 1.54% for the first, -3.48% for the second.

Compared with `Cc1cccc(-n2c(N)c(C(=O)N3CCN(C)CC3)sc2=S)c1`, `COc1cccc(-n2c(=S)sc3c(=O)n(-c4ccccc4C)c(SCC(=O)O)nc32)c1` is lower in inhibition: 3.33% for the first, -10.4% for the second.

First: CCOC(=O)C(C)n1cnc2c(nnn2-c2cccc(OC)c2)c1=O (stereo not drawn)
Second: COc1cccc(-n2c(=S)sc3c(=O)n(-c4ccccc4OC)c(SCC4OCCO4)nc32)c1
The inhibition of the first is higher: 1.6% for the first, -1.94% for the second.

Compared with `O=C(CN1C(=O)COc2ccc(Cl)cc21)N1CCOCC1`, `OC(c1ccc(Cl)cc1)C(CN1CCOCC1)c1ccccc1` (stereo not drawn) is lower in inhibition: 8.9% for the first, -5.53% for the second.

Compared with `CC1(C(=O)NS(=O)(=O)Cc2cccc(Cl)c2)CCN1C(=O)Cc1ccccc1` (stereo not drawn), `NNC(=O)CNC(c1ccccc1)c1cc(Cl)ccc1NC(=O)c1ccccc1` (stereo not drawn) is higher in inhibition: -3.36% for the first, -2.37% for the second.

Compared with `COC(=O)c1ccccc1N=NNc1ccc([N+](=O)[O-])cc1`, `COC(=O)C1=CN(c2ccc(F)c(F)c2)C=C(C(=O)OC)C1c1ccc([N+](=O)[O-])cc1` is lower in inhibition: 18.6% for the first, 9.34% for the second.

Compared with `C=C1c2cccc(OC)c2O[C@H](C(=O)OCC)[C@@H]1CCCCCC`, `CCCCn1c(SCC(=O)NCCc2ccc(OC)c(OC)c2)nc2c1c(=O)n(C)c(=O)n2C` is higher in inhibition: -73.6% for the first, 4.31% for the second.

First: CC(=O)c1cnc(SCCN2C(=O)c3ccccc3C2=O)nc1C
Second: CCCSc1nc2c(c(=O)n(C)c(=O)n2C)n1Cc1ccc(C)cc1
The inhibition of the first is higher: 4.46% for the first, -1.85% for the second.

Going from `COC(=O)c1c(C)[nH]c(C)c1-c1ccc([N+](=O)[O-])cc1` to `Cc1cc([N+](=O)[O-])nn1CCCC(=O)Nc1cccnc1Cl`, the inhibition rises from -2.95% to 2.45%.

Compared with `Cc1ccc(C2=NN(C)c3nc4ccccc4n3C2)cc1`, `COc1ccccc1C(=O)Oc1ccc(N2C(=O)CCC2=O)cc1` is higher in inhibition: -3.04% for the first, -2.33% for the second.

First: C=CCNC(=S)NNC(=O)c1ccc(Br)o1
Second: O=C(COC(=O)/C=C/c1nc2ccccc2s1)Nc1ccccc1Oc1ccccc1
The inhibition of the first is lower: -45.2% for the first, -5.84% for the second.

In the case of `CCOCc1nnc(NC(=O)CCC2CCCCC2)s1`, the inhibition is reported as -2.53%.

For `O=c1[nH]c(=O)c2nc3ccccc3nc2[nH]1`, the inhibition was 53.2% (active).
`Cc1cc2cc(CNC(=O)c3ccc(S(=O)(=O)N4CCOCC4)cc3)ccc2[nH]1` was tested, and the inhibition was 45.1% (active).
In the case of `COCCn1c(N)c(NCc2ccccc2)c(=O)[nH]c1=O`, the inhibition is reported as 44.1% (active).
In the case of `CCOC(=O)c1sc(=S)n(-c2cccc(OC)c2)c1N`, the inhibition is reported as 40.5% (active).
`COc1ccc(Nc2ccc([N+](=O)[O-])cn2)cn1` was tested, and the inhibition was 48.7% (active).
In the case of `COC(=O)C1=C(C(=O)OC)C(c2cc([N+](=O)[O-])ccc2O)c2sc(=O)[nH]c2S1` (stereo not drawn), the inhibition is reported as 40.3% (active).
In the case of `CCOc1ccc(Cn2c(SCCCCC#N)nc3c2c(=O)n(C)c(=O)n3C)cc1OCC`, the inhibition is reported as 44% (active).
With `COc1ccc(Cl)cc1-n1c(=S)sc2c(=O)n(-c3ccc(F)cc3)c(SCC(=O)O)nc21` the inhibition was 43.8% (active).
With `O=C(c1ccc(F)cc1)n1c(=S)nc2ccccn21` the inhibition was 39% (active).
